Results published in the supplement of paper PMC6555819.

These sequences were tested on RXRa DBDmut IVT, anti-RXR (DBD mutation: RXRa K156A/R161A, NR concentration 90 nM) (assay: PBM binding z-score (relative to random genomic background probes); higher = stronger binding; sequences stand for … in GC…GCGATTGACAGCGTAGAATGAAGG).
Method in brief: (§1)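 Custom Agilent 4×180K protein-binding microarrays carried double-stranded probes. Their 34-nt variable regions held direct-repeat seeds, single-nucleotide variants, half-site ablations and random human genomic background sequences. Arrays were incubated 1 h with ligand-free nuclear receptor dimers in PBS pH 7.4, 2% milk, 0.02% Triton X-100, 1 mM DTT, 0.2 mg/mL BSA and 0.4 mg/ml salmon testes DNA. Antibodies against each partner (one per run) detected binding, and scanned fluorescence was regression-normalized. Binding z-scores use random background probes as reference.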

Sequence	PBM binding z-score
GCAGACACGTGAAACGCAGGTAACTCAGGGTGGC	-0.425
TCATATAGGTAAATGCTAGGTGATAGTCCGATCT	1.37
AGAACAAGGGCACGCTGAGTTGATAGCAGAGTAG	1.22
CCTTACGGGTCACTTCAGGTTATAGCATCGGAGT	1.67
ATCGAAAGGTCGAAGGTGAATATACCCACCCGAA	1.35
CCTATTAGTTGACCATAAGGGCAGCCGAAGCTCG	0.252
GCTAGCAGGCCTTTTGGGTCACTCAATGACGGGC	-0.579
CATAGCAGGCCAATCTGGGTCACTCAAGGCTTGA	-0.0976
CCAGACAGGTGAAAGGTGACTCAGTCTGGTACGC	-0.229
TATCGGAGGACACGAAGGTCAGAGCTTTCCAGAG	0.00455
AGAATGAGGTTATTAAGATCAGTGAATTGCGGTC	2.02
TCTCGGAGGACACGAGAGGTCAGAGCTCGACATC	0.77
ATTCAAAGTTCAGGACGAGGTAACGTAAAGCACG	2.99
CCAGACAGGTGAGAGGGTAACTCAGCCTCGATTA	-0.231
TCGAGTAGGTTAGTCGGCGCATTCAGCCAACATA	-0.0124
CAAATTAGGTCAAGAGGTCAAAGTCCGCTTCCCG	3.08
GCTAGCAGGCCATATGGGTCACTCAATGACGGGC	-0.402
TCCTGTAGATCAGCAGGTTAAGAAAGCTGGCCAA	0.636
ATCGAAAGGTCGAGGTGAATATAGAGAAAGGGAA	0.922
ACAGACAGGTGATTAAGGTAACTCAGGCTATCAT	0.282

Sequence	PBM binding z-score
AGTCGAAGTTCACTAGGTAACGTAAGATTCAGCT	3.45
CGAACTAGGTCAAGGACAGTCAATCTCCGCACGC	1.46
TCGAGGAGGTTACCAATGGGGCATTCAGCTTTCT	0.716
TCATATAGGTAAATGCTATGTGAAAGTCCGATCT	1.17
ACTAGCAGGCCAAGGTTGGGTCACTCAAACAAAG	-0.829
GCTGCTAGGTCAGGTAGGTCAGCTAACGGGTACG	0.899
TCTTGTAGATCACGCAGGTTAAGAAAGCCTGAGT	0.693
CCGACTGGGGCAAGGTTAGCATAACGCACAGCCA	-0.5
TAGCCTAGGTCATTGGTCCAGTATAGTACGCATC	1.98
CAAACTAGGTCAAAGGTCAAAGTGGAGCCAACCA	3.12
CGAACCAGGGCATGAGTTGATAGCAAATGCCGAT	0.293
CGAACTAGGTCATTGTCAGGACAGTGAATAGTAA	2.31
ATACCAAGGTGATCGTGACGTCGTTGATACTAAC	0.283
TCTTGTAGATCAAGCAGGTTAACAAAGCCTGAGT	0.714
CCTACTGGGCCACGAAAGGTCAATGATTCAGTGA	0.165
ATCTCTAGGTAAAGATAGTTCGGTGAATGCAAAT	0.0249
TCTATTAGTTGAAGGACAACCGACGAGTCCGTTT	2.05
TCTAGTAGATCAAGCAGGTTAAGAAAGCCTGAGT	0.554
ATACCATGGTGATCGTGAGGTCGTTGATACTAAC	0.547
CCTACTGGGCGATCAGGTCATTGATATCAACGTT	0.269

What follows are sequences tested on RXRa homodimer (NR concentration 180 nM) in the same assay as above.
Method in brief: as §1

Sequence	PBM binding z-score
GCAGACACGTGAAACGCAGGTAACTCAGGGTGGC	-0.324
TCATATAGGTAAATGCTAGGTGATAGTCCGATCT	0.854
AGAACAAGGGCACGCTGAGTTGATAGCAGAGTAG	0.942
CCTTACGGGTCACTTCAGGTTATAGCATCGGAGT	4.38
ATCGAAAGGTCGAAGGTGAATATACCCACCCGAA	5.69
CCTATTAGTTGACCATAAGGGCAGCCGAAGCTCG	0.392
GCTAGCAGGCCTTTTGGGTCACTCAATGACGGGC	0.552
CATAGCAGGCCAATCTGGGTCACTCAAGGCTTGA	1.09
CCAGACAGGTGAAAGGTGACTCAGTCTGGTACGC	3.18
TATCGGAGGACACGAAGGTCAGAGCTTTCCAGAG	1.79
AGAATGAGGTTATTAAGATCAGTGAATTGCGGTC	1.67
TCTCGGAGGACACGAGAGGTCAGAGCTCGACATC	3.07
ATTCAAAGTTCAGGACGAGGTAACGTAAAGCACG	3.08
CCAGACAGGTGAGAGGGTAACTCAGCCTCGATTA	0.666
TCGAGTAGGTTAGTCGGCGCATTCAGCCAACATA	-0.244
CAAATTAGGTCAAGAGGTCAAAGTCCGCTTCCCG	8.85
GCTAGCAGGCCATATGGGTCACTCAATGACGGGC	1.43
TCCTGTAGATCAGCAGGTTAAGAAAGCTGGCCAA	0.412
ATCGAAAGGTCGAGGTGAATATAGAGAAAGGGAA	4.65
ACAGACAGGTGATTAAGGTAACTCAGGCTATCAT	0.366

Sequence	PBM binding z-score
AGTCGAAGTTCACTAGGTAACGTAAGATTCAGCT	1.6
CGAACTAGGTCAAGGACAGTCAATCTCCGCACGC	2.57
TCGAGGAGGTTACCAATGGGGCATTCAGCTTTCT	1.83
TCATATAGGTAAATGCTATGTGAAAGTCCGATCT	0.894
ACTAGCAGGCCAAGGTTGGGTCACTCAAACAAAG	0.638
GCTGCTAGGTCAGGTAGGTCAGCTAACGGGTACG	2.38
TCTTGTAGATCACGCAGGTTAAGAAAGCCTGAGT	0.723
CCGACTGGGGCAAGGTTAGCATAACGCACAGCCA	0.57
TAGCCTAGGTCATTGGTCCAGTATAGTACGCATC	2.74
CAAACTAGGTCAAAGGTCAAAGTGGAGCCAACCA	10.1
CGAACCAGGGCATGAGTTGATAGCAAATGCCGAT	0.492
CGAACTAGGTCATTGTCAGGACAGTGAATAGTAA	2.37
ATACCAAGGTGATCGTGACGTCGTTGATACTAAC	0.575
TCTTGTAGATCAAGCAGGTTAACAAAGCCTGAGT	0.594
CCTACTGGGCCACGAAAGGTCAATGATTCAGTGA	4.81
ATCTCTAGGTAAAGATAGTTCGGTGAATGCAAAT	-0.171
TCTATTAGTTGAAGGACAACCGACGAGTCCGTTT	0.435
TCTAGTAGATCAAGCAGGTTAAGAAAGCCTGAGT	0.16
ATACCATGGTGATCGTGAGGTCGTTGATACTAAC	0.893
CCTACTGGGCGATCAGGTCATTGATATCAACGTT	1.02
